Our source for the z-score and composite z-score values is PubChem BioAssay.

The nature of assay [1]: HepG2 liver cancer cell viability effects, profiling panel, resazurin fluorescence, 24 h, PK04 Diversity Set (AID 1172). Further: test concentration not given here. The conditions noted are these: higher = more signal.
A short description of assay [2]: basal S. cerevisiae growth modulation, no modifier, primary screen, OD600, strain BY4716, 24 h, basal condition (AID 1173). The conditions noted are these: OD600, 24 h, higher = more signal, called active from +8 up or from −8 down.
A short description of assay [3]: MM1S myeloma cell viability, profiling panel, resazurin fluorescence, basal, 24 h, PK04 Diversity Set (AID 1174).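 Further: MM1S multiple myeloma cell line; test concentration not given here.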 The conditions noted are these: higher = more signal, called active from +8 up or from −8 down.
Assay [4] addresses Dihydroorotate dehydrogenase (quinone), mitochondrial (Plasmodium falciparum (isolate 3D7)) (UniProt Q08210). The experiment in a line: PfDHODH enzyme inhibitors, primary screen, biochemical, C-terminal His tag, absorbance 600 nm (AID 1175).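 Further: recombinant parasite enzyme with a five histidine tag at its C terminus; test concentration not given here.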 The settings on record: DCIP absorbance 600 nm, higher = more signal, called active from +8 up or from −8 down.
Assay [5] is described as follows: P. aeruginosa biofilm formation inhibitors, primary screen, strain PAO1, LB-PBS medium, absorbance 600 nm (AID 1176). Further: test concentration not given here. The conditions noted are these: P. aeruginosa PAO1 growth/biofilm, A600, 12 h; higher = more signal.
Assay [6] in a line: S. cerevisiae RM11-1a growth modifiers, primary screen, strain RM11-1a, OD600, basal, 24 h (AID 1177).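 Further: cultures grown under basal conditions with no added stressor; test concentration not given here.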 The settings on record: OD600, 24 h, higher = more signal, called active from +8 up or from −8 down.
Assay [7] in a line: E. coli acrAB mutant growth effects, primary screen, E. coli filamentation inducers, strain DRC39, OD650, 24 h (AID 1178).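 Further: growth measured as culture turbidity by optical density at 650 nm; test concentration not given here.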 The settings on record: higher = more signal, called active from +8 up or from −8 down.
A short description of assay [8]: E. coli acrAB mutant growth effects, primary screen, E. coli filamentation inducers, strain DRC39, OD650, 48 h (AID 1179).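 Further: screen aims at cell division blockers that make cells filament.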 The settings on record: E. coli DRC39 delta-acrAB growth, higher = more signal, called active from +8 up or from −8 down.
Assay [9] is described as follows: RPMI8226 myeloma cell viability, profiling panel, resazurin fluorescence, basal, 24 h, PK04 Diversity Set (AID 1180).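 Further: RPMI8826 multiple myeloma cell line at 5000 cells per well; test concentration not given here.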 The settings on record: higher = more signal.
Assay [10] concerns the target E3 ubiquitin-protein ligase XIAP (Homo sapiens) (UniProt P98170). In words: XIAP binders, primary screen, biophysical, small-molecule microarray, fluorescence 635 nm (AID 1181).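 Further: score merges 667 nm emission and signal to noise over triplicate slides.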 The conditions noted are these: small-molecule microarray binding, higher = more signal.

Activity calls are given as the source filed them. Unless noted, how the calls were made is not given here.

E3 ubiquitin-protein ligase XIAP (Homo sapiens), sequence (P98170 whole entry, looked up): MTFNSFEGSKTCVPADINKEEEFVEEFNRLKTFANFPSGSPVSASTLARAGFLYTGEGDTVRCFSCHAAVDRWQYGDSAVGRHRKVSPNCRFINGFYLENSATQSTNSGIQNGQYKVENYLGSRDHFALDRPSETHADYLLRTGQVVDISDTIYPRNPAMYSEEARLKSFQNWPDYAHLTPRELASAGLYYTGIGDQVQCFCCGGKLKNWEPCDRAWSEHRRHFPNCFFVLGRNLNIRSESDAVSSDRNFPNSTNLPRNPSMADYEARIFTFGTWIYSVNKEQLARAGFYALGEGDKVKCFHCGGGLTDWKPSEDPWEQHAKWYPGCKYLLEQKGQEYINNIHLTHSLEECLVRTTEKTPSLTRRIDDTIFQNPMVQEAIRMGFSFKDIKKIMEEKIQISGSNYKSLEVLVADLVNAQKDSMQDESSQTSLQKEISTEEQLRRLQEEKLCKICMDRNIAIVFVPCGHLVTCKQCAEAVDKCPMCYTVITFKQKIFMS
Dihydroorotate dehydrogenase (quinone), mitochondrial (Plasmodium falciparum (isolate 3D7)), sequence (Q08210 whole entry, looked up): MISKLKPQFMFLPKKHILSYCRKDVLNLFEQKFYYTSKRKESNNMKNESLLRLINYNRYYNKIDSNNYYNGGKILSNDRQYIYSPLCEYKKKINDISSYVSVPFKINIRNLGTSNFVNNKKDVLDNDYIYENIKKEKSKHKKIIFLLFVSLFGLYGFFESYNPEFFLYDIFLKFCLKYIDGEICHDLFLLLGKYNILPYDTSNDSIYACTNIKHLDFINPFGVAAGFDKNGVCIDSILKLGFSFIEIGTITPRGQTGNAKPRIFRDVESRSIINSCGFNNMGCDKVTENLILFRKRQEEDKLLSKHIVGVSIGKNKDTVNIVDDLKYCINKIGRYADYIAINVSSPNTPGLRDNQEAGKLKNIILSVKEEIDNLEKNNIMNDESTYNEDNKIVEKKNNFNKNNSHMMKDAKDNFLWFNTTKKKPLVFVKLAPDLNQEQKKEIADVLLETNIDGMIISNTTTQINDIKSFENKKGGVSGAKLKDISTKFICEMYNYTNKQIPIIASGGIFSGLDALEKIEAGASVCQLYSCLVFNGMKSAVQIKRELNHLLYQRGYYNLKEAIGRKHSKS

In the case of `CCCC=C(CCC)[C@@H](NS(=O)(=O)c1cccc2cccnc12)c1ccc(C(=O)OC)cc1`, the z-score is 0.582 in assay [1]; 1.35 (inactive) in assay [2]; 0.058 (inactive) in [3]; 0.371 (inactive) in assay [5]; 1.04 (inactive) in [6]; 0.134 (inactive) in assay [7]. The z-score was -0.754 (inactive) in [8] and 0.0013 in assay [9]. In addition, the values for the composite z-score in [4] and in [10] were -0.0345 (inactive) and 0.67, respectively.

Turning to `Cc1cc(C)c(C(O)C2C=CC3C(=O)N(c4ccccc4)C(=O)C3N2Nc2ccccc2)c(C)c1` (stereo not given), the z-score in assay [1] is -0.156; in [2], 0.439 (inactive); in assay [3], -0.307 (inactive); in [5], 1.14 (inactive); in assay [6] it was 0.292 (inactive); in assay [7], -0.297 (inactive). For the same molecule, the z-score is 0.445 (inactive) in assay [8] and -0.0598 in assay [9]. Moreover, the values for the composite z-score in assay [4] and in assay [10] were 0.224 (inactive) and 0.0542, respectively.

`COCCCNC(=O)[C@@]1(Cc2ccccc2)COC(c2ccc(OCCCO)cc2)=N1`: the z-score was 0.515 in assay [1]; -0.0995 (inactive) in [2]; 0.141 (inactive) in assay [3]; -0.499 (inactive) in assay [5]; -0.031 (inactive) in assay [6]; -0.13 (inactive) in [7]. For the same molecule, the figures for the z-score in [8] and in assay [9] were 0.993 (inactive) and 1.22, respectively. For the same molecule, the composite z-score in assay [4] was 0.45 (inactive); in assay [10], -0.098.

In the case of `O=C(C=C(CC(O)c1cccc(Cl)c1)OCCF)OCCF` (stereo not given), the z-score in assay [1] was -0.0453; in assay [2], -1.47 (inactive); in [3], 0.0592 (inactive); in assay [5], -0.777 (inactive); in [6], -1.33 (inactive); in assay [7], -0.0441 (inactive). For the same molecule, the values for the z-score in [8] and in assay [9] were 1.04 (inactive) and 0.335, respectively. The values for the composite z-score in assay [4] and in [10] were -2.48 (inactive) and 0.237, respectively.

Take `CN1C(=O)C2C=CC(C(O)COCc3ccccc3)N(Nc3ccccc3)C2C1=O` (stereo not given): the z-score in assay [1] is 0.425; in assay [2], -0.396 (inactive); in assay [3], -0.825 (inactive); in [5] it was -0.0346 (inactive); in assay [6], 0.328 (inactive); in assay [7], -0.925 (inactive). Besides, the z-score is 0.0813 (inactive) in [8] and 0.182 in assay [9]. Besides, the composite z-score was -0.284 (inactive) in [4] and 0.267 in assay [10].

Regarding `COC(=O)[C@@]1(Cc2ccccc2)[C@H]2c3cc(C(=O)N4CCCC4)n(CCO)c3C[C@H]2CN1C(=O)c1ccccc1`, the z-score in assay [1] is 0.445; in [2] it was 0.192 (inactive); in [3], -0.892 (inactive); in assay [5] it was 0.259 (inactive); in assay [6], -0.483 (inactive); in assay [7], 0.355 (inactive). Moreover, the z-score in assay [8] is 1.05 (inactive); in assay [9], 0.309. Further, the figures for the composite z-score in [4] and in assay [10] were -1.2 (inactive) and 0.202, respectively.

With `C=CC[C@]1(C(=O)N(C)C)N=C(c2ccc(OCCCO)cc2)O[C@H]1c1ccccc1`, the z-score is 0.549 in assay [1]; -2.54 (inactive) in assay [2]; 0.911 (inactive) in assay [3]; -0.484 (inactive) in assay [5]; -0.689 (inactive) in assay [6]; 1.23 (inactive) in assay [7]. Moreover, the z-score in [8] was 0.771 (inactive); in [9] it was 0.586. Besides, the composite z-score in assay [4] was -0.588 (inactive); in assay [10], 0.133.

Take `CCCCC(=C=CC[C@H](O)c1cccc(OCCO)c1)C[C@H](O)COCc1ccccc1`: the z-score was 1.38 in assay [1]; -0.919 (inactive) in assay [2]; 0.202 (inactive) in assay [3]; 0.342 (inactive) in assay [5]; 0.178 (inactive) in assay [6]; 0.525 (inactive) in [7]. Further, the z-score in assay [8] is 0.122 (inactive); in [9], 0.774. The composite z-score is -1.06 (inactive) in assay [4] and -0.165 in assay [10].

As for `Cc1ccccc1C(O)C1C=CC2C(=O)N(Cc3ccccc3)C(=O)C2N1n1cnnc1` (stereo not given), the z-score was 1.09 in [1]; 0.232 (inactive) in assay [2]; -0.562 (inactive) in assay [3]; 0.726 (inactive) in assay [5]; -0.226 (inactive) in assay [6]; -0.197 (inactive) in assay [7]. Also, the z-score in assay [8] was 0.208 (inactive); in assay [9] it was -0.408. Further, the composite z-score in assay [4] was -0.407 (inactive); in assay [10], -0.184.

Regarding `COC(=O)[C@]1(Cc2ccccc2N=[N+]=[N-])N=C(c2ccc(OCCCO)cc2)O[C@@H]1c1ccccc1`, the z-score in [1] was -6.11; in [2], -1.69 (inactive); in assay [3] it was -8.86 (active); in [5], 0.783 (inactive); in assay [6], 1.53 (inactive); in assay [7], 2.06 (inactive). The figures for the z-score in assay [8] and in assay [9] were 1.55 (inactive) and -7.19, respectively. For the same molecule, the composite z-score in [4] is 0.106 (inactive); in [10], 0.007.

With `NC(=O)NCC#Cc1ccc2c(c1)[C@]1(C(=O)N2)[C@H](c2ccc(OCCO)cc2)N2[C@H](c3ccccc3)[C@H](c3ccccc3)OC(=O)[C@H]2[C@@H]1C(=O)N1CCN(c2ncccn2)CC1`, the z-score in assay [1] is 0.21; in [2], 1.04 (inactive); in assay [3], 0.963 (inactive); in assay [5], 2.71 (inactive); in assay [6], 2.58 (inactive); in assay [7] it was 0.665 (inactive). Also, the z-score in assay [8] is 0.773 (inactive); in assay [9], 1.79. In addition, the composite z-score in [4] was -0.858 (inactive); in assay [10], -0.149.
